Gli-Sufu block = Gli-Sufu pathway antagonism | inhibition, % at 5 µM | Sufu-KO-LIGHT fibroblasts, Gli luciferase reporter luminescence | AID 588413 | hit rate 0.74% among 340,000;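 active means inhibition above about 55%, limit read from the data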;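 further: 0% = DMSO-treated cells and 100% = wells with medium but no cells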
CSC inhib = cancer stem cell inhibition | cancer stem cell-like cells viability, luminescence | hit rate 1.1% among 300,000 | inhibition, % at 7.5 µM; in the data active means inhibition above about 75%; tested in HMLE shEcad cells
GRIN3A LBD mod = modulators (binders) of human NR3A ligand-binding domain; NR3A LBD differential scanning fluorimetry, Tm shift; 0% = protein alone, 100% = glycine-bound protein; Tm shift relative to glycine control, % at 25 µM; hit rate 2.5% among 340,000;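 active means melting temperature shift of at least 10% of the positive control shift, at one fixed dose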
Mdm2-MdmX inh = inhibitors of human Mdm2/MdmX interaction | O15151+Q00987 | SaOS-2 split-luciferase Mdm2/MdmX complementation, luminescence | inhibition, % at 8 µM | hit rate 3% among 330,000;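 active means inhibition of at least 50% at 8 µM in the primary screen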
MPTP block = inhibitors of mitochondrial permeability transition pore; hit rate 1.4% among 360,000; AID 602449; inhibition, % at 10 µM; isolated mouse mitochondria, Ca2+ swelling absorbance, 30 min;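 active means inhibition of 50% or more, scaled per plate between neutral and stimulator controls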;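 further: 0% = DMSO wells given calcium and 100% = 1 mM EGTA wells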
Beta cell apopt = blocks beta cell apoptosis; INS-1E cytokine-induced death, ATP luminescence, 48 h; percent of positive-control rescue, neutral wells zero; protection from apoptosis, % (test concentration not listed); hit rate 0.8% among 300,000;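 active means Every replicate reaches about 75%, or at least half do and their mean reaches it too, limit read from the data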;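 further: 0% = cytokine-treated negative control wells and 100% = positive control rescue; higher means more ATP so stronger rescue from cytokine killing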
Mdm2-MdmX conf = human Mdm2/MdmX binding inhibition, confirmed | shares compounds with Mdm2-MdmX inh | luminescent assay | inhibition, % at 8 µM | hit rate 55% among 10,000 | AID 489028; in the data active means inhibition above about 40%
Full FLuc ctr = inhibits full-length luciferase, flagging false Mdm2/MdmX hits | SaOS-2 full-length luciferase counterscreen, luminescence | AID 504607 | inhibition, % at 8 µM | shares compounds with Mdm2-MdmX inh | hit rate 77% among 6,200;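 active means mean inhibition at 8 µM reaching about 37%, which flags the compound as non-specific, limit read from the data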;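 further: p53-null SaOS-2 cells with luciferase driven by a doxycycline-inducible promoter; compound on cells about two nights before reading with doxycycline added after day one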
* hit, by the source's call; u = inconclusive; x = no result given. Most compounds without a hit are left out; they make up all but 6.6% or so of the library.

SMILES	Gli-Sufu block	CSC inhib	GRIN3A LBD mod	Mdm2-MdmX inh	MPTP block	Beta cell apopt	Mdm2-MdmX conf	Full FLuc ctr
CC1(C)CC[C@@]23CC[C@]4(C)[C@@](OC2=O)(C3C1)[C@H]1O[C@H]1C1[C@@]2(C)CC[C@H](O)C(C)(C)C2CC[C@]14C (stereo not given in full)	-1	-15	-2	75*	x	3	-5	x
COc1ccc(C(=O)O/N=C(\N)c2ccccc2)cc1OC	-34	-6	-4	62*	0	4	-10	x
O=C(/C=C/c1ccccc1)c1ccccc1	13	15	1	18	1	-8	x	x
O=[N+]([O-])c1ccccc1C1Nc2cccc3cccc(c23)N1	20	12	-7	93*	1	7	42*	27
COc1ccc2sc(-c3ccc(SC)cc3)c(-c3ccc(O)cc3)c2c1	0	107*	3	54*	3	17	29	x
COc1cccc(-n2c(SCC(=O)N3CCOCC3)nc3c([nH]c4ccccc43)c2=O)c1	7	-9	-4	65*	2	-3	13	x
CCOC(=O)N1CCN(c2ncnc3c2[nH]c2ccc(OC)cc23)CC1	45	-2	0	2	0	-2	x	x
COC(=O)c1cc(C)nc2c1C(=O)C(=O)C=C2N1CCOCC1	10	51	-1	65*	5	104*	26	x
CC(C)Cn1c(SC(C)C(=O)NCC2CCCO2)nc2ccc(Cl)cc2c1=O (stereo not given)	6	-7	-3	-7	-1	-1	x	x
CC1CCC(C(C)C)C(OC(=O)CSc2nccc(=O)[nH]2)C1 (stereo not given)	11	x	-2	3	0	1	x	x
O=C(Nc1ccc(Cc2ccc(NC(=O)C3CC3)cc2)cc1)C1CC1	-5	17	3	57*	0	1	15	x
O=C(NCC(c1cccs1)N1CCOCC1)c1cn(-c2ccccc2)nc1-c1ccc(Cl)cc1 (stereo not given)	10	20	6	63*	-2	11	25	x
CCOC(=O)c1c(CSc2ccccc2)n(C)c2cc(Br)c(O)c(CN(C)C)c12	9	9	-2	23	5	-4	x	x
COc1cc(C)c(C(=O)CSc2nnc(CNC(=O)c3ccco3)n2C)cc1C	-14	-12	-3	-9	0	-5	x	x
C[C@]12c3[nH]c4ccc(Cl)cc4c3CCN1C(=O)[C@@H](CC(=O)NCC13CC4CC(CC(C4)C1)C3)C[C@@H]2C(=O)N1CCOCC1	3	x	4	66*	-1	x	22	x
NC(=O)c1nsc(C(=O)N(Cc2cccnc2)C(C(=O)NCc2ccc(F)cc2)c2ccc(F)cc2)c1N (stereo not given)	24	-4	0	-14	0	3	x	x
Cc1c(CN2CCC(CO)(CCOc3ccccc3)CC2)[nH]c2c(Cl)cccc12	9	48	-3	87*	4	12	54*	64*
CS(=O)(=O)N1Cc2cc(C(=O)NCC3CC3)nc(-c3cccc(-c4cccnc4)c3)c2[C@H]1CCO	x	x	x	x	-1	x	x	x
O=C(Nc1ccc(Cl)cc1)c1nc[nH]c1C(=O)NCCN(CCNC(=O)c1[nH]cnc1C(=O)Nc1ccc(Cl)cc1)CCNC(=O)c1[nH]cnc1C(=O)Nc1ccc(Cl)cc1	3	101*	19*	100*	2	104*	98*	56*
Cc1ccc2ccccc2c1C(O)c1ncc(-c2cccc(F)c2)[nH]1 (stereo not given)	x	x	x	x	1	x	x	x
Cc1ccc(C(=O)Nc2cc3ccccc3oc2=O)cc1	29	u	-4	89*	-1	31	85*	32
CCC[C@@H]1CCCC/C=C\CCCC(=O)OCCN1C(=O)OC(C)(C)C	24	57	4	-2	-1	9	x	x
Cc1n[nH]c(=S)n1/N=C/c1ccccc1OCc1ccc(Cl)cc1Cl	-10	-6	16*	53*	2	8	11	x
Cn1c(/C=C/c2ccc(Cl)cc2Cl)c([N+](=O)[O-])c(=O)n(C)c1=O	7	28	1	100*	1	2	76*	11
CCN(CC)CCN1C(=O)/C(=C\c2ccc(Cl)c([N+](=O)[O-])c2)SC1=Nc1ccc(OC)cc1	3	u	-2	100*	1	-1	98*	0
SMILES	Gli-Sufu block	CSC inhib	GRIN3A LBD mod	Mdm2-MdmX inh	MPTP block	Beta cell apopt	Mdm2-MdmX conf	Full FLuc ctr
O=C(O)CC(CC(=O)Nc1ccc(-n2ccc(C(F)(F)F)n2)cc1)c1ccccc1 (stereo not given)	0	-8	-1	11	4	-11	x	x
Cc1ccc(C(C(=O)NCc2ccccc2)N(Cc2cccs2)C(=O)c2ccc3c(c2)OCCO3)cc1 (stereo not given)	31	44	0	79*	5	8	78*	69*
CNC[C@H](Cc1ccccc1)NC[C@@H](Cc1cccc2ccccc12)NCCc1ccc(C)cc1	2	108*	-5	100*	10	107*	86*	51*
COc1ccc(/C=N/Nc2nc3ccccc3o2)cc1O	-75	15	-4	-41	-1	-4	x	x
CC(=O)Nc1cccc(NC(=O)COc2ccc3c(c2)OCO3)c1	-11	-3	-24	18	0	1	x	x
Cc1nnc(N2CCCC(C(=O)NCc3ccc(OC(C)C)cc3)C2)c2nn(-c3ccccc3)c(C)c12 (stereo not given)	33	-11	-2	52*	0	18	3	x
ClCC1=Nc2cccc3cccc(c23)N1	x	-17	x	23	x	3	x	x
CC(C)c1c(C(=O)N/N=C/c2ccccc2OCc2c(F)cccc2Cl)nnn1-c1nonc1N	-4	65	13*	57*	0	18	52*	55*
COCCn1c(C)cc(C2=NNC(=NC3CC3)SC2)c1C	91*	7	0	95*	-1	3	94*	53*
COc1ccc(C(=O)NNC2=C(C(=O)C(F)(F)F)CCC2)cc1	-4	10	0	68*	49	1	38	97*
CCOCCCNC(=O)CN1C(=O)COc2ccc(S(=O)(=O)N3CCOCC3)cc21	6	x	1	15	-1	x	x	x

High-throughput results (PubChem BioAssay)
